In the library only some 2.8% were active in any assay of this set; here they are far more common.
SNCA expr inh – Primary qHTS assay for inhibitors of alpha-synuclein gene (SNCA) expression; 0.17% of 140,000 active; Potency, µM (titrated, usually from 57.2 µM), for the others: at the top dose activity change, negative = inhibition, actives largely listed as inhibitors; HEK-293 SNCA-luciferase knock-in, luminescence, 24 h; AID 1671194, 2021;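 also: potency is read from the fitted curve at half-maximal effect; plate controls were DMSO cells for no effect and cell-free wells for full effect; nearly all actives have a fitted effect of over 45% in size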
IP6K1 inhibitor – Primary qHTS assay for small molecule inhibitors of Inositol hexaphosphate kinase 1 (IP6K1). IP6K1 kinase, ADP-Glo luminescence, 2 h; hits give low values. activity change, % (series mostly up to about 58 µM). 0.81% of 140,000 active. Inositol hexakisphosphate kinase 1 (Homo sapiens), Q92551; in the data active = activity change below about -25%; also: % is scaled to controls: 0 for no effect and ±100 for the full control effect
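ADP-Glo luminescence measures ADP made by human IP6K1 during a 2 h RT reaction with ATP/IP6 (mix at 1.3 mM/130 uM); top library doses 57.5 and 19.1 uM final.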
KDM5B inhibitor – Primary screen for KDM5B Histone Demethylases FDH-coupled qHTS | AID 1347165, 2019 | Lysine-specific demethylase 5B (Homo sapiens), Q9UGL1 | Potency, µM (series often up to 57.7 µM), actives largely listed as inhibitors | KDM5B demethylase, FDH-coupled NADH fluorescence (FDH is formaldehyde dehydrogenase) | 2.6% of 220,000 active; also: potency is read from the fitted curve at half-maximal effect; 0% is about no effect; nearly all actives have a fitted effect of over 70% in size
Target sequence (Q9UGL1 whole entry, looked up): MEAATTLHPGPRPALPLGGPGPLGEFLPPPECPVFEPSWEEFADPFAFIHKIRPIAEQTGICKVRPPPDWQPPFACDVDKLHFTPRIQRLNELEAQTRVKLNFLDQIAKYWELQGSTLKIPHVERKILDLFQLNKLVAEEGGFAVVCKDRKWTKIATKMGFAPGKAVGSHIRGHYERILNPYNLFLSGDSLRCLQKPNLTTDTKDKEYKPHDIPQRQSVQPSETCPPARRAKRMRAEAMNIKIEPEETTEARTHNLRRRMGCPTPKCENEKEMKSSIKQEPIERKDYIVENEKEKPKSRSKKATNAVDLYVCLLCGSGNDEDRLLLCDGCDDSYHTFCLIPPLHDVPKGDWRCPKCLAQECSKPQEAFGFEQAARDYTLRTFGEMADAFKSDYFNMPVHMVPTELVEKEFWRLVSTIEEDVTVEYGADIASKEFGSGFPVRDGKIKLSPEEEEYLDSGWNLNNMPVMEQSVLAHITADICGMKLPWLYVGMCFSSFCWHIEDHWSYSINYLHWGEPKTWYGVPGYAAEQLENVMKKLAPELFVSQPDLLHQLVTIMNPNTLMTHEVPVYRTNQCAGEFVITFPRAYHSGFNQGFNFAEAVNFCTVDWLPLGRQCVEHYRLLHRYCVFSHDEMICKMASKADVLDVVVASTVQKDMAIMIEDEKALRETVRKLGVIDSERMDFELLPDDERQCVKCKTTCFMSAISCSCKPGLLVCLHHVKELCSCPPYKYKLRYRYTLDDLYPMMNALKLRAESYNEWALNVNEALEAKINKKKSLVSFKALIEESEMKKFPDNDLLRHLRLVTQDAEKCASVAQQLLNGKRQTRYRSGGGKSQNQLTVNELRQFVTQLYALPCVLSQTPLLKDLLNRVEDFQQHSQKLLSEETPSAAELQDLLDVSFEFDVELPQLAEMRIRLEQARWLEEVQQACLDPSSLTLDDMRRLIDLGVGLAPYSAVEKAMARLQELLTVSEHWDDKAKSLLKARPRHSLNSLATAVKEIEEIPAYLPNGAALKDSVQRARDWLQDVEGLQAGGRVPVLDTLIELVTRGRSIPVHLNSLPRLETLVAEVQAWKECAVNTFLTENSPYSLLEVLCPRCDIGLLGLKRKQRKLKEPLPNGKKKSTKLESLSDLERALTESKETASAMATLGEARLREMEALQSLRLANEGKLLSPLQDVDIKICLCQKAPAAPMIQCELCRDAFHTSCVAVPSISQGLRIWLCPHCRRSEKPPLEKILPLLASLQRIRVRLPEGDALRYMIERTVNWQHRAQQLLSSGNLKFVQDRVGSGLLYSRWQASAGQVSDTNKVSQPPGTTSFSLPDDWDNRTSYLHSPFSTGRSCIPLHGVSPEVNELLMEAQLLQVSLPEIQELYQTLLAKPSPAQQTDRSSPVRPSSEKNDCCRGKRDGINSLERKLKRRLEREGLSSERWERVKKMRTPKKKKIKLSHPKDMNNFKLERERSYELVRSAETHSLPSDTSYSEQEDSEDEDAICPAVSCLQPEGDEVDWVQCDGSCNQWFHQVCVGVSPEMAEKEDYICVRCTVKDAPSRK
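Inhibition is measured as reduced NADH fluorescence generation from FDH coupling to formaldehyde release. Truncated KDM5BΔAP at 200 nM final acts on H3K4me3 peptide (12.5 µM in substrate mix) in pH 7.5 HEPES buffer with Tween-20, 30 min, room temperature.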
HEK293 viab – GF-AFC viability counterscreen for inhibitors of alpha-synuclein gene (SNCA) expression. AID 1671193, 2021. Potency, µM (titrated, usually from 57.1 µM), inactives show at the highest dose activity change, negative = cytotoxicity, actives largely listed as cytotoxic. HEK-293-SNCA-luc viability, GF-AFC fluorescence, 24 h. 0.12% of 150,000 active;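 also: potency is read from the fitted curve at half-maximal effect; 0% = DMSO-treated cells and -100% = medium-only wells without cells; nearly all actives have a fitted effect of over 30% in size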
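Cytotoxicity counterscreen: after 24 h compound treatment of genome-edited SNCA-luciferase HEK-293 cells, live-cell protease substrate GF-AFC read by fluorescence after 30 min; activity scaled between DMSO (0%) and medium-only (-100%), curves Hill-fitted.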
An asterisk follows results filed as active; i = inactive; ? = inconclusive; . = no result given; [ ] = another dose, or the depositor's remark. Unless noted, calls follow the shape of the dose curve; as a rule, active = well fitted curve in the direction sought with a large enough effect; inconclusive = small, poorly fitted or top-dose-only effect, or another doubt; inactive = no such curve, though single readings can be large; an effect the other way counts as inactive or inconclusive.

SMILES	SNCA expr inh	IP6K1 inhibitor	KDM5B inhibitor	HEK293 viab
Cn1c(C(=O)NCCc2cnc[nH]2)nc2nc(-c3ccccc3)c(Cl)cc21	4.7%[87.6 µM]	11.9	35.5µM*	-1.7%[87.6 µM]
N#Cc1ccc(Nc2nc(-c3ccc(O)cc3O)cs2)cc1C(F)(F)F	.	5.7	.	11.9µM*
COc1ccc(NC(=O)N2CCc3c(C(=O)NCCCN4CCCC4=O)cccc32)cc1	10µM*	5.3	i	15.6%
CN(C)CCCOCC1(C)COc2ccc(C(=O)Nc3ccccc3)cc2N1 (configuration not stated)	125.1%[87.6 µM]	-5.8	?	-1.0%[87.6 µM]
COc1ccc(C2C(=O)N(C3CCCCC3)CC(=O)N2CCC2=CCCCC2)cc1 (configuration not stated)	22.4µM*	7.4	?	?
CCN1CCN(c2cc(C)c3cc(NC(=O)c4cccc(C(F)(F)F)c4)ccc3n2)CC1	1.3%	9.4	i	2.1%
CN1C[C@@H](NC(=O)c2ccc(C(C)(C)C)cc2)C[C@H]1c1nc(-c2ccc3c(c2)OCO3)no1	-28.8%	-3.7	35.5µM*	?
COc1ccc(C(=O)NC2CCN(c3cc(-c4ccccc4)[nH]n3)CC2)cc1OC	-6.4%	1.4	?	2.2%
CN1CCOc2c(C(=O)NCc3cccnc3)cc(-c3ccccc3O)cc21	-15.4%[87.6 µM]	-17.8	31.6µM*	-16.3%[87.6 µM]
C=CCNC1=C2C[C@@H](C)C[C@H](OC)[C@@H](O)[C@@H](C)C=C(C)[C@H](OC(N)=O)[C@@H](OC)C=CC=C(C)C(=O)NC(=CC1=O)C2=O	?	.	.	-23.6%
CCC(C(=O)NCc1nnc2ccc(-c3ccccc3)nn12)c1ccccc1 (configuration not stated)	-15.1%	39.5	22.4µM*	3.1%
COc1ccc(S(=O)(=O)NC[C@@H]2C=C(C)[C@H](CC(=O)N3CCN(C)CC3)C[C@H]2C(C)C)cc1	-11.0%	13.0	i	-15.5%
COc1ccccc1C1=NOC(C(=O)NC(C)C)C1 (configuration not stated)	9.9%	-6.5	i	2.2%
Cc1noc(C)c1-c1cc2cc(CN(C)C)oc2c(Nc2cccc([S+](C)(=O)[O-])c2)n1	11.1%[87.6 µM]	-4.4	31.6µM*	-8.6%[87.6 µM]
C#CCNC(=O)c1nc(-c2ccccc2OC)c2cnccn12	13.8%	-16.5	89.1µM*	8.6%
O=C(NC1CCN(c2cc(-c3cccs3)[nH]n2)CC1)c1ccc(F)c(F)c1	-6.1%	16.2	i	0.8%
C=CCNC(=O)c1ccc2cc[nH]c2n1	26.6%[87.6 µM]	9.7	44.7µM*	1.7%[87.6 µM]
CSCC(=O)N[C@H]1CCN2C(=O)c3cc(/C=C/c4ccccc4)ccc3NC(=O)[C@H]12	15.2%[87.6 µM]	3.1	15.8µM*	-5.3%[87.6 µM]
Cc1ccc(-c2ccc3nnc(CNC(=O)c4cccc5[nH]ccc45)n3n2)cc1	-2.1%	-11.2	i	?
COCC(=O)NC[C@H]1Cn2c(-c3ccc4c(c3)OCCO4)cnc2CO1	5.8%[87.6 µM]	3.9	i	-0.2%[87.6 µM]
COCCCNc1ccc2nnc(-c3ccccn3)n2n1	1.9%[87.6 µM]	-8.6	?	9.9%[87.6 µM]
CNC(=O)[C@@H]1CN(C(=O)c2cc3ccc(OC)cc3[nH]2)C[C@H]1c1n[nH]c(C)n1	0.3%	3.1	?	7.0%
O=C(NCCCc1ccccn1)c1ccc2nc(-c3ccc(F)cc3)cn2c1	102.6%	2.1	28.2µM*	-9.1%
CN(C)CCNC(=O)c1nc2nc(-c3ccccc3)c(-c3ccccc3F)cc2n1C	-11.9%[87.6 µM]	7.7	i	-22.4%[87.6 µM]
CCOc1ccc(-c2cc3c(=O)n(CCNC(=O)c4cnccn4)ccn3n2)cc1	100.7%	-10.3	25.1µM*	0.4%
SMILES	SNCA expr inh	IP6K1 inhibitor	KDM5B inhibitor	HEK293 viab
COc1cc(OC)cc(C(=O)/C(=C/c2cccs2)c2nc3ccccc3o2)c1	.	.	i	.
COc1cccc(-c2ncc(CNC(=O)C3NCCc4[nH]cnc43)s2)c1 (configuration not stated)	72.5%	6.7	20µM*	-0.9%
O=C(CCc1c[nH]c2ccccc12)NCCCN1CCCCC1	.	.	i	.
CN(C)CCn1cc(C(=O)c2ccccc2O)cc1-c1nc2ccccc2c(=O)[nH]1	.	.	i	.
COc1cc(NC(=O)NCc2nnnn2-c2ccc(C)cc2)cc(OC)c1OC	.	.	i	.
COC(=O)CNC(=O)c1nc(-c2cccc(C(F)(F)F)c2)c2ccccn12	1.5%	11.2	14.1µM*	5.9%
Cc1cc(C[C@@H]2COC[C@@H]2NC(=O)c2cc(CC(C)C)nc(N)n2)on1	-17.3%	25.6	31.6µM*	-21.8%
O=C(NCc1ccnc2[nH]ccc12)c1cccc(Br)c1	22.7%[87.6 µM]	-9.7	31.6µM*	3.0%[87.6 µM]
COc1ccc(-c2ccnc3nc(CCc4ccccc4)nn23)c(F)c1	-17.8%	-0.7	28.2µM*	9.3%
Cc1cn2nc(C(=O)N3CCSCC3)cc2c(N(C)Cc2ccccc2)n1	1.8%	0.0	?	-10.3%
CN(c1cc(=O)c2ccnc(-c3ccc(F)c(Cl)c3)c2o1)C1CCOCC1	-12.1%[87.6 µM]	-1.5	35.5µM*	-0.7%[87.6 µM]
CCC(C)NC(=O)CSc1ccccn1 (configuration not stated)	.	.	i	.
Cc1ccc(-c2noc([C@@H]3Cc4nc[nH]c4CN3C(=O)NC(C)C)n2)cc1	?	0.1	?	-13.2%[87.6 µM]
O=C(O)[C@@H]1CN(Cc2cnc(N3CCOCC3)nc2)C[C@H]1c1ccccc1	-23.0%	-2.5	i	4.3%
CC(=O)Oc1c(-c2ccc(NC(=O)CC(C)C)cc2)c(-c2ccc(F)cc2)nn1-c1ccc(F)cc1	-25.3%	14.4	28.2µM*	11.1%
O=C(CC1CCCC1)N1CC(c2noc(COc3ccccc3)n2)C1	3.4%	12.6	i	-7.3%
Cc1nn(Cc2cccc(C(F)(F)F)c2)c(C)c1NS(=O)(=O)c1c(C)nn(C(F)F)c1C	.	.	i	.
O=C1Nc2ccc(-c3ccc(Cl)cc3)cc2C(=O)N2CCN(C(=O)C3CCCCC3)C[C@H]12	?	-8.3	25.1µM*	-19.3%
Cc1ccc(CN2CCCC3(COc4ccccc4C(=O)N3)C2)cc1 (configuration not stated)	2.4%[87.6 µM]	7.2	35.5µM*	7.1%[87.6 µM]
O=S1(=O)NCC2(CCN(Cc3ccc(Cl)s3)CC2)Oc2ncccc21	-21.0%	2.2	?	-7.8%
Cc1oc(C)c2c(=O)cc(-c3ccc4c(c3)OCO4)cc(OC(=O)c3cccc(Cl)c3)c12	2.6%	-23.3	?	-3.5%
CCOC(=O)c1ccc(N2C(=O)c3n[nH]c(-c4cccs4)c3C2c2ccc(Cl)cc2Cl)cc1 (configuration not stated)	?	-11.4	i	22.4µM*
Fc1ccc(CN2Cc3[nH]cnc3C[C@H]2c2nc(-c3ccc(F)c(Cl)c3)no2)cc1	29.4%[87.6 µM]	-8.4	35.5µM*	-19.0%[87.6 µM]
c1ccc(CN2CCC[C@H]2c2nc(-c3ccc(N4CCOCC4)nc3)no2)cc1	4.8%[87.6 µM]	1.1	31.6µM*	-8.5%[87.6 µM]
COCCC(=O)N1Cc2c(ncn2Cc2ccccc2)C[C@H]1C(=O)OC	?	-6.0	?	-2.7%[87.6 µM]
